From PubChem BioAssay AID624088 (Broad Institute, 2012)
Calls of active or inactive are those of the source.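 Rule for the calls: active = fitted potency no more than ten times the top tested concentration; inactive = fitted potency more than ten times the top tested concentration.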

Experiment: beta-catenin nuclear translocation by GSK3b inhibition, dose response, orthogonal assay for GSK3b inhibitor project, cell-based, U2-OS, PathHunter, beta-gal complementation, dry powder (AID 624088)

| Compound | outcome |
| --- | --- |
| COc1ccccc1[C@H]1C2=C(CC(C)(C)CC2=O)Nc2n[nH]c(C(F)(F)F)c21 | inactive |
| Cc1[nH]nc2c1C(C)C1=C(CC(C)(C)CC1=O)N2 (stereo not given) | inactive |
| COc1ccccc1C1C2=C(CC(C)(C)CC2=O)Nc2n[nH]c(-c3ccccc3)c21 (stereo not given) | inactive |
| Cc1[nH]nc2c1C(c1ccc(C(F)(F)F)cc1)C1=C(CC(C)(C)CC1=O)N2 (stereo not given) | inactive |
| Cc1ccccc1C1C2=C(CC(C)(C)CC2=O)Nc2n[nH]c(C)c21 (stereo not given) | inactive |
| COc1ccccc1C1C2=C(CC(C)(C)CC2=O)Nc2ccccc21 (stereo not given) | inactive |
| COc1ccccc1C1C2=C(CCC(C)(C)C2=O)Nc2n[nH]c(C)c21 (stereo not given) | inactive |
| O/N=C/c1cn(-c2ccccc2)nc1-c1ccc(Cl)cc1 | inactive |
| COc1ccccc1C1C2=C(CCCC2=O)Nc2n[nH]c(C)c21 (stereo not given) | inactive |
| Cc1[nH]nc2nc3c(cc12)C(=O)CC(C)(C)C3 | inactive |
| Cc1[nH]nc2c1[C@H](c1ccccc1C(F)(F)F)C1=C(CC(C)(C)CC1=O)N2 | inactive |
| Cc1[nH]nc2c1C(C1CCCCC1)C1=C(CC(C)(C)CC1=O)N2 (stereo not given) | inactive |
| COc1ccccc1C1C(C(C)=O)=C(C)Nc2n[nH]c(C)c21 (stereo not given) | inactive |
| COc1ccccc1-c1c2c(nc3n[nH]c(C)c13)CCC2=O | inactive |
| COc1ccc(-c2nn(-c3ccccc3)cc2CO)cc1 | inactive |
| COc1ccccc1C1C2=C(CC(C)(C)CC2=O)Nc2onc(C)c21 (stereo not given) | inactive |
| COc1ccccc1[C@@H]1C2=C(CC(C)(C)CC2=O)Nc2n[nH]c(C)c21 | inactive |
| COc1ccccc1C1C2=C(CC3(CCCCC3)CC2=O)Nc2n[nH]c(C)c21 (stereo not given) | inactive |
| Cc1[nH]nc2c1C(C1CC1)C1=C(CC(C)(C)CC1=O)N2 (stereo not given) | inactive |
| COc1ccc(-c2nn(-c3ccccc3)cc2C(=O)O)cc1 | inactive |
